These results are taken from paper PMC8384837, “Expanding the binding specificity for RNA recognition by a PUF domain”.

What all share (assay): yeast three-hybrid, YBZ-1, SC-Leu-His + 0.5 mM 3-AT, 4 days
What all share (details): tags: N-Gal4 AD-HA kept; label: inside an RPR1-promoter hybrid RNA with tandem MS2 sites; ssRNA

One assay has as its target PUM1 PUF domain R3-RDS (Homo sapiens, UniProt Q14671 828-1176, C935R;R936D;Q939S). An outline of the steps: (§1)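 The interaction score is the logarithmic change in variant frequency from input to selection. It uses log2, with a pseudocount of 1 for absent variants, and frequencies came from PCR-amplified, Illumina-sequenced repeat regions. The libraries were Pumilio-1 PUF domains randomized at the three base-contacting residues per repeat, co-expressed with matching RNA elements in strain YBZ-1 (LexA–MS2 coat fusion, HIS3 reporter). Plating lasted four days on SC-Leu (input) or SC-Leu-His + 0.5 mM 3-AT (selection).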

The target in a further assay is PUM1 PUF domain R3-LYA (Homo sapiens, UniProt Q14671 828-1176, C935L;R936Y;Q939A). An outline of the steps: as §1
For the next assay, the target named is PUM1 PUF domain R7-RRM (Homo sapiens, UniProt Q14671 828-1176, S1079R;N1080R;E1083M). The essentials:
as §1

A further assay deals with PUM1 PUF domain R7-KRS (Homo sapiens, UniProt Q14671 828-1176, S1079K;N1080R;E1083S). An outline of the steps: as §1
For another assay, the target named is PUM1 PUF domain R5-PRA (Homo sapiens, UniProt Q14671 828-1176, C1007P;Q1011A). The essentials: as §1
In another assay the target is PUM1 PUF domain R4-WAG (Homo sapiens, UniProt Q14671 828-1176, N971W;H972A;Q975G). The essentials: as §1
The next assay deals with PUM1 PUF domain R4-GWY (Homo sapiens, UniProt Q14671 828-1176, N971G;H972W;Q975Y). The essentials:
as §1

In a further assay the target is PUM1 PUF domain R1-KLL (Homo sapiens, UniProt Q14671 828-1176, S863K;R864L;Q867L). An outline of the steps: as §1
The target in another assay is PUM1 PUF domain R4-DWE (Homo sapiens, UniProt Q14671 828-1176, N971D;H972W;Q975E). The essentials:
as §1

The target in another assay is PUM1 PUF domain R7-KGS (Homo sapiens, UniProt Q14671 828-1176, S1079K;N1080G;E1083S). The essentials: as §1
In a further assay the target is PUM1 PUF domain R8-HWL (Homo sapiens, UniProt Q14671 828-1176, N1122H;Y1123W;Q1126L). An outline of the steps:
as §1

A further assay concerns the target PUM1 PUF domain R8-VHR (Homo sapiens, UniProt Q14671 828-1176, N1122V;Y1123H;Q1126R). The essentials:
as §1

Another assay has as its target PUM1 PUF domain R8-HFS (Homo sapiens, UniProt Q14671 828-1176, N1122H;Y1123F;Q1126S). An outline of the steps:
as §1

The target of another assay is PUM1 PUF domain R3-LRC (Homo sapiens, UniProt Q14671 828-1176, C935L;Q939C). The essentials:
as §1

The next assay addresses PUM1 PUF domain R3-TME (Homo sapiens, UniProt Q14671 828-1176, C935T;R936M;Q939E). The essentials: as §1
The target in the next assay is PUM1 PUF domain R5-KGR (Homo sapiens, UniProt Q14671 828-1176, C1007K;R1008G;Q1011R). An outline of the steps:
as §1

Another assay concerns the target PUM1 PUF domain R8-QWS (Homo sapiens, UniProt Q14671 828-1176, N1122Q;Y1123W;Q1126S). The essentials: as §1
Another assay deals with PUM1 PUF domain R3-CNY (Homo sapiens, UniProt Q14671 828-1176, R936N;Q939Y). An outline of the steps: as §1
The next assay has as its target T1, PUM1 PUF domain R6-SFQ (Homo sapiens, UniProt Q14671 828-1176, N1043S;Y1044F).
T1 sequence: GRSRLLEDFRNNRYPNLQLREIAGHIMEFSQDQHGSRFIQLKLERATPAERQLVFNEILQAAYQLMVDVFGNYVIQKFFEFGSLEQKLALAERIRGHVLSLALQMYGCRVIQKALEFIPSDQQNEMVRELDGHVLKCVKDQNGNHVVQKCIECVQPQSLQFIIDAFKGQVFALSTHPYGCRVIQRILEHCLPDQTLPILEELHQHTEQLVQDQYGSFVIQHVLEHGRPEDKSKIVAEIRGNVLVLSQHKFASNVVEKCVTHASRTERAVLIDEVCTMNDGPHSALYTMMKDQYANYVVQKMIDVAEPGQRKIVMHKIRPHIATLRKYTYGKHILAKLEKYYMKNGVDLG
The essentials:
as §1

The target of a further assay is T2, PUM1 PUF domain R6-HFG (Homo sapiens, UniProt Q14671 828-1176, N1043H;Y1044F;Q1047G).
T2 sequence: T1 sequence with S216H, Q220G
An outline of the steps:
as §1

Changes are numbered by the printed parent chain.

As for “GGCUAGAACUAGUGGAUCCCCCGGCGCCCGGCGGCUCGAGCCCGGGUAAGUGUAAUUAGUCUGCAUGCCGCCGGGCGCCAUGCCUGCAGGUCGACUCUAGAAAACAUG”, the binding signal with PUM1 PUF domain R3-RDS is 2.88 log2 enrichment (interaction score); in the assay with PUM1 PUF domain R3-LYA it was 4.81 log2 enrichment (interaction score).
As to “GGCUAGAACUAGUGGAUCCCCCGGCGCCCGGCGGCUCGAGCCCGGGUAAGUCUAAAUAGUCUGCAUGCCGCCGGGCGCCAUGCCUGCAGGUCGACUCUAGAAAACAUG”, the results for the binding signal with PUM1 PUF domain R7-RRM and in the assay with PUM1 PUF domain R7-KRS were 4.89 log2 enrichment (interaction score) and 4.34 log2 enrichment (interaction score), respectively.
Regarding “GGCUAGAACUAGUGGAUCCCCCGGCGCCCGGCGGCUCGAGCCCGGGUAAGUGUUAAUAGUCUGCAUGCCGCCGGGCGCCAUGCCUGCAGGUCGACUCUAGAAAACAUG”, the binding signal with PUM1 PUF domain R5-PRA is 2.94 log2 enrichment (interaction score).
In the case of “GGCUAGAACUAGUGGAUCCCCCGGCGCCCGGCGGCUCGAGCCCGGGUAAGUGUAUAUAGUCUGCAUGCCGCCGGGCGCCAUGCCUGCAGGUCGACUCUAGAAAACAUG”, the figures for the binding signal with PUM1 PUF domain R4-WAG and in the assay with PUM1 PUF domain R4-GWY were 4.74 log2 enrichment (interaction score) and 5.08 log2 enrichment (interaction score), respectively.
For “GGCUAGAACUAGUGGAUCCCCCGGCGCCCGGCGGCUCGAGCCCGGGUAAGUGUAAAUUGUCUGCAUGCCGCCGGGCGCCAUGCCUGCAGGUCGACUCUAGAAAACAUG”, the binding signal with PUM1 PUF domain R1-KLL is 3.14 log2 enrichment (interaction score).
For “GGCUAGAACUAGUGGAUCCCCCGGCGCCCGGCGGCUCGAGCCCGGGUAAGUGUAGAUAGUCUGCAUGCCGCCGGGCGCCAUGCCUGCAGGUCGACUCUAGAAAACAUG”, the binding signal with PUM1 PUF domain R4-DWE is 4.93 log2 enrichment (interaction score).
As for “GGCUAGAACUAGUGGAUCCCCCGGCGCCCGGCGGCUCGAGCCCGGGUAAGUUUAAAUAGUCUGCAUGCCGCCGGGCGCCAUGCCUGCAGGUCGACUCUAGAAAACAUG”, the binding signal is 3.39 log2 enrichment (interaction score) with PUM1 PUF domain R7-KGS and 2.06 log2 enrichment (interaction score) with PUM1 PUF domain R7-KRS.
Take “GGCUAGAACUAGUGGAUCCCCCGGCGCCCGGCGGCUCGAGCCCGGGUAAGUGUACAUAGUCUGCAUGCCGCCGGGCGCCAUGCCUGCAGGUCGACUCUAGAAAACAUG”: the binding signal with PUM1 PUF domain R4-WAG is 3.92 log2 enrichment (interaction score).
Take “GGCUAGAACUAGUGGAUCCCCCGGCGCCCGGCGGCUCGAGCCCGGGUAAGCGUAAAUAGUCUGCAUGCCGCCGGGCGCCAUGCCUGCAGGUCGACUCUAGAAAACAUG”: the binding signal in the assay with PUM1 PUF domain R8-HWL is 4.14 log2 enrichment (interaction score); with PUM1 PUF domain R8-VHR, 3.33 log2 enrichment (interaction score); with PUM1 PUF domain R8-HFS, 2.47 log2 enrichment (interaction score).
On to “GGCUAGAACUAGUGGAUCCCCCGGCGCCCGGCGGCUCGAGCCCGGGUAAGUGUGAAUAGUCUGCAUGCCGCCGGGCGCCAUGCCUGCAGGUCGACUCUAGAAAACAUG”, for which the binding signal with PUM1 PUF domain R5-PRA is 1.9 log2 enrichment (interaction score).
Consider “GGCUAGAACUAGUGGAUCCCCCGGCGCCCGGCGGCUCGAGCCCGGGUAAGUGUAAGUAGUCUGCAUGCCGCCGGGCGCCAUGCCUGCAGGUCGACUCUAGAAAACAUG”, for which the binding signal with PUM1 PUF domain R3-LRC is 3.66 log2 enrichment (interaction score); in the assay with PUM1 PUF domain R3-TME, 4.56 log2 enrichment (interaction score); with PUM1 PUF domain R3-LYA it was 4.73 log2 enrichment (interaction score).
For the sequence “GGCUAGAACUAGUGGAUCCCCCGGCGCCCGGCGGCUCGAGCCCGGGUAAGUGUCAAUAGUCUGCAUGCCGCCGGGCGCCAUGCCUGCAGGUCGACUCUAGAAAACAUG”, the binding signal with PUM1 PUF domain R5-KGR was 4.53 log2 enrichment (interaction score).
Regarding “GGCUAGAACUAGUGGAUCCCCCGGCGCCCGGCGGCUCGAGCCCGGGUAAGUGUAAAUAGUCUGCAUGCCGCCGGGCGCCAUGCCUGCAGGUCGACUCUAGAAAACAUG”, the binding signal with PUM1 PUF domain R8-QWS was 4.13 log2 enrichment (interaction score); with PUM1 PUF domain R4-WAG, 2.25 log2 enrichment (interaction score); in the assay with PUM1 PUF domain R8-HWL it was 3.96 log2 enrichment (interaction score); with PUM1 PUF domain R3-CNY, 3.55 log2 enrichment (interaction score); in the assay with PUM1 PUF domain R6-SFQ it was 2.98 log2 enrichment (interaction score); with PUM1 PUF domain R6-HFG, 5.43 log2 enrichment (interaction score). The figures for the binding signal in the assay with PUM1 PUF domain R5-PRA, with PUM1 PUF domain R8-VHR and with PUM1 PUF domain R3-LYA were 4.36 log2 enrichment (interaction score), 3.13 log2 enrichment (interaction score) and 2.44 log2 enrichment (interaction score), respectively.
With “GGCUAGAACUAGUGGAUCCCCCGGCGCCCGGCGGCUCGAGCCCGGGUAAGUGUAAAUCGUCUGCAUGCCGCCGGGCGCCAUGCCUGCAGGUCGACUCUAGAAAACAUG”, the binding signal in the assay with PUM1 PUF domain R1-KLL was 4.54 log2 enrichment (interaction score).
